For orientation: inhibition means the change of the read-out against control, counted positive when it falls.

About 2,800 (0.85%) of roughly 330,000 compounds were called active. For the sample, actives were picked, then their nearest neighbours and some compounds at random. Unmarked numbers belong to inactive results.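 How the source made its calls: active means mean inhibition across replicates of 60% or more, whatever share of single replicates reaches that level; inconclusive means some that reach 60%, reason not given; inactive means mean inhibition across replicates below 60%.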

This test in a line: MITF transcriptional activity suppression – cell-based, SK-MEL-5, single point, luciferase, primary screen (AID 488899). The conditions noted are these: SK-MEL-5 TRPM1 promoter luciferase, 24 h; at 12.5 µM; hits give high values.
As for `CCNC(=S)NCC`, the inhibition was 5.56%.
Under `Cc1ccsc1C(=O)OCC(=O)c1cc(C)n(CC2CCCO2)c1C` (stereo not drawn) stands 68% (active); under `CS(=O)(=O)c1ccc2nnn(OCC(=O)Nc3cccc(C#N)c3)c2c1`, 10.8%.
As to `NS(=O)(=O)c1ccccc1NC(=O)c1c(O)c2ccccc2[nH]c1=O`, the inhibition is -57.1%.
The value for `CCC(=C/c1sc2ccc3ccccc3c2[n+]1C)/C=C1\Sc2ccc3ccccc3c2N1C` was 77.8% (active); that for `CC12CN3CCN(CC(C3)/C1=N\NC(=O)c1ccccc1N)C2` was 9.43%; that for `O=C(NN=Cc1ccc([N+](=O)[O-])cc1)C1CC1` was -20.4%.
The value for `CC(C)C(C(=O)NC1CCCCC1)N(CC1CCCO1)C(=O)CNS(=O)(=O)c1ccc(F)cc1` (stereo not drawn) was 10.3%.
Under `COc1ccc2c(c1OC)C(=O)OC2Nc1nc(-c2ccccc2)cs1` (stereo not drawn) stands 68.6% (active); under `Cc1cccc(/C(N)=N/OC(=O)c2ccccc2Cl)c1`, -7.17%.
For the compound `NC(=O)C1CCN(C(=O)c2ccc(-c3ccccc3)cc2)CC1`, the inhibition is -7.15%.
With `O=c1[nH]c(=S)[nH]c(O)c1/C=C1\C=Nc2ccccc21`, the inhibition is 65.4% (active).
Under `N/C(=N\S(=O)(=O)c1ccc(Cl)cc1)N1CCOCC1` stands 1.47%; under `CCC(=O)Nc1nnc(S(=O)(=O)N2CCCc3ccccc32)s1`, 5.17%; under `CC(OC(=O)CNC(=O)c1ccc(Cl)c([N+](=O)[O-])c1)C(=O)NCc1ccco1` (stereo not drawn), -4.83%.
With `COc1ccc(-n2nc3c(N4CCC(C(=O)NCc5ccccc5)CC4)nnc(C)c3c2C)cc1`, the inhibition was 40.6%.
Under `COc1ccc(C2NCCCC2c2ccccc2)cc1` (stereo not drawn) stands 14.7%; under `CCc1ccc(NC(=O)CN2CCC(C(=O)c3ccc(OC)cc3)CC2)cc1`, 16.5%; under `Cc1ccc(S(=O)(=O)C2C(=O)NC3(C)CC2c2ccccc2O3)cc1` (stereo not drawn), 4.13%.
Regarding `CCN(CC)S(=O)(=O)c1cc(C(=O)Nc2cc(S(=O)(=O)N3CCOCC3)ccc2N2CCCC2)ccc1F`, the inhibition was 6.91%.
Under `CCOc1cc(N2CCOCC2)c(OCC)cc1NC(=O)COc1cccc(Cl)c1` stands 0.482%.
The value for `O=[N+]([O-])c1ccccc1/C=C/CN1CCC(O)CC1` was -6.15%; that for `Cc1c(NC(=O)CSc2cccc3cccnc23)c(=O)n(-c2ccccc2)n1C` was 35.6%; that for `CC1C(C)N(C(=O)CCl)c2ccccc2N1C(=O)CCl` (stereo not drawn) was 91.3% (active).
Under `Cc1cccc(CS(=O)(=O)c2ncc(Cl)c(C(=O)Nc3ccc(F)cc3)n2)c1` stands 41%; under `CSCCC(NS(=O)(=O)c1ccc2c(c1)oc(=O)n2C)C(=O)NC1CCCc2ccccc21` (stereo not drawn), 4.17%.
As to `CCCN(CCC)S(=O)(=O)c1cc2c(cc1Br)CCN2C(=O)CC`, the inhibition was 0.177%.
Under `Nc1ccccc1SC(C[N+](=O)[O-])c1ccccc1` (stereo not drawn) stands 75.5% (active); under `FC(F)(F)c1cccc(Cc2noc(CN3CCC(N4CCCCC4)CC3)n2)c1`, 1.26%.
Take `CNN/C(N=Cc1ccc([N+](=O)[O-])s1)=N\S(=O)(=O)c1cc(C)c(Cl)cc1SCc1ccccc1`: the inhibition is 24.1%.
Take `COCC(=O)N(C)[C@H]1C[C@H]2c3cc(Oc4ccccc4C)ccc3CCN2C(=O)[C@H]1[C@H](C)O`: the inhibition was -16.5%.
In the case of `CN(C)CCN=c1cc(-c2ccccc2)oc2ccc(Cl)cc12`, the inhibition is -36.2%.
As for `CCCc1ccc(OCc2ccc(C(=O)N/N=C/c3cccc([N+](=O)[O-])c3)o2)c(OC)c1`, the inhibition was 69.2% (active).
The value for `O=c1oc2ccccc2c(=O)c2ccccc12` was -0.811%; that for `O=C(NNC(=S)NCCCN1CCOCC1)c1ccncc1` was -1.68%.
The value for `CN1CCN(CCCNC(=O)c2ccc(/C=C3\Oc4ccccc4N(Cc4ccc(Cl)cc4)C3=O)cc2)CC1` was 96.1% (active); that for `COCCn1c(=NC(=O)c2ccccc2[N+](=O)[O-])sc2cc(S(C)(=O)=O)ccc21` was -52%.
The value for `O=C(c1cc(COc2ccc(F)cc2F)on1)N1CCOCC1` was -44.5%; that for `C=CCOc1ccc(/C=C2\SC(=S)N(CCC(=O)O)C2=O)cc1` was 78.2% (active); that for `CCOc1ccc(CN2CCNC(=O)C2CC(=O)NCCCC2CCCC2)cc1` (stereo not drawn) was -18.3%.
For `COc1cc(NC(=O)c2cncc(-c3ccc(C#N)cc3)c2)cc(C(=O)Nc2cccc(C(F)(F)F)c2)c1`, the inhibition is 71.3% (active).
For `COc1ccccc1N1CCN(/N=C\C(Br)=C\c2ccccc2)CC1`, the inhibition is -56.4%.
Under `Cc1ccc(NC(=O)c2cccc(S(=O)(=O)N3CCCc4ccccc43)c2)nc1` stands 23.9%; under `CCN(CC)CCCC(C)n1c2nc(=O)[nH]c(=O)c-2nc2cc(Cl)ccc21` (stereo not drawn), 83.3% (active); under `COc1cc(OC)cc(-c2c(-c3cccs3)c3cc(-c4ccc(OC)cc4F)ccc3n2C)c1`, 13.6%.
For `Cc1cccc(N(C(=O)Cn2nnc(-c3ccc(C)o3)n2)C(C(=O)NC2CCCC2)c2ccncc2)c1` (stereo not drawn), the inhibition is 3.32%.
The value for `O=C(NN=Cc1ccccc1O)NN=Cc1ccccc1O` was 22.9%; that for `COc1ccc(Cc2nnc(N/N=C/c3ccccc3O)[nH]c2=O)cc1OC` was 64% (active); that for `CC(=O)Nc1ccc(NC(=O)C(C)n2c3ccccc3c3nc(=O)cc(C)n32)cc1` (stereo not drawn) was 11.5%.
The value for `CC(=NCc1ccco1)c1c(C(F)(F)F)[nH]n(-c2nc3ccccc3s2)c1=O` was -61.7%; that for `COc1ccc(OC)c(-c2c(=O)n(OCc3ccccc3Br)c3ccccc3[n+]2[O-])c1` was 15.9%.
The value for `C=CCn1cc(C(=O)NCc2ccc(Cl)cc2)c(=O)c2cc(S(=O)(=O)N(CC)CC)ccc21` was -5.87%.
In the case of `Cc1cc(C(=O)CCl)c(C)n1CC1COc2ccccc2O1` (stereo not drawn), the inhibition was 51.2%.
Under `CC1CCN(C(=O)c2cccc(S(=O)(=O)N3CCCc4ccccc43)c2)CC1` stands 7.39%.
Take `CC(=O)N(C1=C(Cl)C(=O)c2ccccc2C1=O)c1ccc(C(=O)O)cc1`: the inhibition was 11.6%.
Regarding `CN(O)C(=S)c1ccccc1`, the inhibition was 82% (active).
The value for `Cc1ccc2c(O)c(Cc3ccccc3)c(=O)[nH]c2n1` was 2.8%; that for `CCc1ccc2nc(N(CCCN(C)C)C(=O)c3ccc4c(c3)OCCO4)sc2c1` was -67.8%.

(Values after PubChem BioAssay AID488899 (Broad Institute, 2010).)
